According to PubChem BioAssay (NCI):
This is part of a sample that, as a whole, favours compounds with a hit. Of some 79,000 tested, about 15% had one in any assay. Calls of active or inactive are those of the source. Rule as the data show it: active = growth inhibition above about 70%; inactive = the rest.

How the values were obtained:
[1] = NCI Yeast Anticancer Drug Screen. Data for the rad52 strain (AID 147);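 also: 0% = growth of vehicle-treated control cultures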; conditions: S. cerevisiae rad52 mutant growth inhibition, active compounds read high
How it was run: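 Vehicle-treated cultures served as the reference for growth inhibition of compound-exposed yeast bearing a DNA repair mutation.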

[2] = NCI Yeast Anticancer Drug Screen. Data for the wt1 strain (AID 149);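 also: 0% = growth of vehicle-treated wt1 cultures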; conditions: S. cerevisiae wt1 strain (SPY 50644) growth inhibition, active compounds read high
How it was run: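 The wt1 strain was treated with compounds, and growth was compared with vehicle-treated cultures to give inhibition.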

[3] = NCI Yeast Anticancer Drug Screen. Data for the rad50EPP+ strain (AID 151);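 also: 0% = growth of vehicle-treated control cultures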; conditions: S. cerevisiae rad50 mutant strain, active compounds read high
How it was run: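 In this screen, rad50EPP+ yeast were exposed to compounds. Growth inhibition was scored against vehicle-treated controls.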

[4] = NCI Yeast Anticancer Drug Screen. Data for the mgt1 strain (AID 153); conditions: S. cerevisiae mgt1 mutant growth inhibition, active compounds read high
How it was run: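 mgt1 strain exposed; growth vs vehicle control recorded as inhibition.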

[5] = NCI Yeast Anticancer Drug Screen. Data for the rad50 strain (AID 155);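 also: 0% = growth of vehicle-only cultures of the same strain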; conditions: S. cerevisiae rad50 strain growth inhibition, active compounds read high
How it was run: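 Cells are treated with compound, grown, and their growth is then scored against vehicle-only cultures of the same repair-deficient yeast strain.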

[6] = NCI Yeast Anticancer Drug Screen. Data for the mec2-1 strain (AID 157); conditions: S. cerevisiae mec2-1 strain, active compounds read high
How it was run: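 Vehicle-treated cultures served as reference for growth inhibition of compound-exposed mec2-1 yeast.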

[7] = NCI Yeast Anticancer Drug Screen. Data for the rad14 strain (AID 159);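 also: 0% = growth of vehicle-treated control cultures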; conditions: S. cerevisiae rad14 strain growth inhibition, active compounds read high
How it was run: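 Readout: yeast growth inhibition, referenced to vehicle-only cultures. Strain bears a defined alteration in DNA damage repair.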

[8] = NCI Yeast Anticancer Drug Screen. Data for the sgs1 mgt1 strain (AID 161);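 also: 0% = growth of cultures given vehicle only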; conditions: S. cerevisiae sgs1 mgt1 strain, active compounds read high
How it was run: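 Inhibition of yeast growth, normalised to vehicle-treated controls, is reported for a strain bearing genetic alterations in DNA damage repair.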

[9] = NCI Yeast Anticancer Drug Screen. Data for the CLN2oe strain (AID 163);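 also: 0% = growth of vehicle-only control cultures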; conditions: S. cerevisiae CLN2oe strain, active compounds read high
How it was run: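 Inhibition relative to vehicle-treated yeast is reported. Cells: strain with genetic alteration in cell-cycle control, grown with compound.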

[10] = NCI Yeast Anticancer Drug Screen. Data for the cln2 rad14 strain (AID 165);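 also: 0% = growth equal to vehicle treated cultures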; conditions: S. cerevisiae cln2 rad14 strain, active compounds read high
How it was run: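 Each compound was tested on cln2 rad14 yeast. Inhibition of growth was calculated against vehicle-exposed controls.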

[11] = NCI Yeast Anticancer Drug Screen. Data for the bub3 strain (AID 167); conditions: S. cerevisiae bub3 mutant strain, active compounds read high
How it was run: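 Part of a panel of yeast mutants defective in DNA damage repair or cell cycle regulation. Each strain is grown with compound, and inhibition is calculated relative to solvent-treated cultures.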

[12] = NCI Yeast Anticancer Drug Screen. Data for the mlh1 strain (AID 171);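 also: 0% = growth of vehicle-treated control cultures of the same strain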; conditions: S. cerevisiae mlh1 strain growth inhibition, active compounds read high
How it was run: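 Vehicle-normalised growth inhibition of a repair- or checkpoint-altered yeast strain following compound treatment.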

[13] = NCI Yeast Anticancer Drug Screen. Data for the sgs1 strain (AID 173);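 also: 0% = growth of vehicle-only control cultures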; conditions: S. cerevisiae sgs1 mutant, active compounds read high
How it was run: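 Screen format: yeast with repair or checkpoint alterations, compound exposure, growth read relative to vehicle.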

[14] = NCI Yeast Anticancer Drug Screen. Data for the mlh1 rad18 strain (AID 175); conditions: S. cerevisiae mlh1 rad18 strain growth inhibition, active compounds read high
How it was run: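 Vehicle-treated cultures served as the reference for growth inhibition in a yeast strain carrying DNA damage repair alterations exposed to each compound.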

[15] = NCI Yeast Anticancer Drug Screen. Data for the rad18 strain (AID 177); conditions: S. cerevisiae rad18 mutant growth inhibition, active compounds read high
How it was run: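 Test articles were incubated with altered yeast defective in DNA damage repair. Results are given as inhibition of growth versus vehicle.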

[16] = NCI Yeast Anticancer Drug Screen. Data for the wt2 strain (AID 169);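 also: 0% = growth of vehicle-treated yeast cultures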; conditions: S. cerevisiae wt2 strain growth inhibition, active compounds read high
How it was run: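 Inhibition of yeast growth was determined after compound treatment, normalised to controls receiving only vehicle.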

[17] = at 5.0 µM (retest, dose inferred, filed as 0.5)
[18] = at 50.0 µM (retest, dose inferred, filed as 5.0)

Measured: growth inhibition

CCC(=O)Oc1ccc(/C=N/NC(N)=S)nc1
inactive: [1]; at 1.2 µM -6% | [1]; at 3.7 µM -11% | [1]; at 11.0 µM 4% | [1]; at 33.0 µM 13% | [1]; at 100.0 µM 18% | [2]; at 1.2 µM 0% | [2]; at 3.7 µM 7% | [2]; at 11.0 µM 7% | [2]; at 33.0 µM 13% | [2]; at 100.0 µM 19% | [3]; at 1.2 µM 0% | [3]; at 3.7 µM -5% | [3]; at 11.0 µM -9% | [3]; at 33.0 µM -11% | [3]; at 100.0 µM -12% | [4]; at 1.2 µM -1% | [4]; at 3.7 µM -3% | [4]; at 11.0 µM -2% | [4]; at 33.0 µM -5% | [4]; at 100.0 µM -4% | [5]; at 1.2 µM -7% | [5]; at 3.7 µM -11% | [5]; [17] -6% | [5]; at 11.0 µM -12% | [5]; at 33.0 µM 3% | [5]; [18] 6% | [5]; at 50.0 µM 22.4% | [5]; at 100.0 µM 21% | [6]; at 1.2 µM -2% | [6]; at 3.7 µM 0% | [6]; [17] 0% | [6]; at 11.0 µM 0% | [6]; at 33.0 µM 37% | [7]; at 1.2 µM 1% | [7]; at 3.7 µM 1% | [7]; at 11.0 µM 3% | [7]; at 33.0 µM 10% | [7]; at 100.0 µM 12% | [8]; [17] 0% | [8]; [18] 32% | [8]; at 50.0 µM 39% | [9]; at 1.2 µM -5% | [9]; at 3.7 µM -8% | [9]; at 11.0 µM -11% | [9]; at 33.0 µM -11% | [9]; at 100.0 µM -9% | [10]; [17] -5% | [10]; [18] -14% | [10]; at 50.0 µM 4% | [11]; at 1.2 µM -7% | [11]; at 3.7 µM -4% | [11]; [17] -8% | [11]; at 11.0 µM -15% | [11]; at 33.0 µM -18% | [11]; [18] -13% | [11]; at 50.0 µM 17.1% | [11]; at 100.0 µM -15% | [12]; at 1.2 µM -8% | [12]; at 3.7 µM -3% | [12]; at 11.0 µM -6% | [12]; at 33.0 µM -8% | [12]; at 100.0 µM 3% | [13]; at 1.2 µM -16% | [13]; at 3.7 µM -11% | [13]; at 11.0 µM -2% | [13]; at 33.0 µM 9% | [13]; at 100.0 µM 11% | [14]; [17] -2% | [14]; [18] 19% | [14]; at 50.0 µM 26.1% | [15]; at 1.2 µM -4% | [15]; at 3.7 µM 1% | [15]; at 11.0 µM -3% | [15]; at 33.0 µM -8% | [15]; at 100.0 µM -5%
active: [6]; [18] 95% | [6]; at 50.0 µM 87.4% | [6]; at 100.0 µM 91%

Cc1cc(Cl)nc2nc(Cl)c(N)cc12
active: [4]; at 100.0 µM 87% | [7]; at 100.0 µM 78% | [8]; at 50.0 µM 73.5% | [16]; at 100.0 µM 94% | [14]; [18] 84% | [15]; at 100.0 µM 80%
inactive: [1]; at 1.2 µM -8% | [1]; at 3.7 µM -3% | [1]; at 11.0 µM -10% | [1]; at 33.0 µM 16% | [1]; at 100.0 µM 69% | [2]; at 1.2 µM -16% | [2]; at 3.7 µM -7% | [2]; at 11.0 µM -2% | [2]; at 33.0 µM 2% | [2]; at 100.0 µM 27% | [3]; at 1.2 µM -17% | [3]; at 3.7 µM -17% | [3]; at 11.0 µM -13% | [3]; at 33.0 µM 0% | [3]; at 100.0 µM 49% | [4]; at 1.2 µM -14% | [4]; at 3.7 µM -12% | [4]; at 11.0 µM -9% | [4]; at 33.0 µM 20% | [5]; at 1.2 µM -4% | [5]; at 3.7 µM -18% | [5]; [17] 11% | [5]; at 11.0 µM -4% | [5]; at 33.0 µM 8% | [5]; [18] 55% | [5]; at 50.0 µM 38.6% | [5]; at 100.0 µM 51% | [6]; at 1.2 µM -13% | [6]; at 3.7 µM -17% | [6]; [17] 7% | [6]; at 11.0 µM -7% | [6]; at 33.0 µM 32% | [6]; [18] 62% | [6]; at 50.0 µM 62.9% | [6]; at 100.0 µM 44% | [7]; at 1.2 µM 1% | [7]; at 3.7 µM 2% | [7]; at 11.0 µM 1% | [7]; at 33.0 µM 28% | [8]; [17] -11% | [8]; [18] 55% | [9]; at 1.2 µM 4% | [9]; at 3.7 µM 1% | [9]; at 11.0 µM 5% | [9]; at 33.0 µM 6% | [9]; at 100.0 µM 54% | [10]; [17] 29% | [10]; [18] 42% | [10]; at 50.0 µM 22.6% | [11]; at 1.2 µM -20% | [11]; at 3.7 µM -2% | [11]; [17] -24% | [11]; at 11.0 µM -4% | [11]; at 33.0 µM 1% | [11]; [18] 30% | [11]; at 50.0 µM 48.2% | [11]; at 100.0 µM 67% | [16]; at 1.2 µM -22% | [16]; at 3.7 µM -16% | [16]; at 11.0 µM -24% | [16]; at 33.0 µM 21% | [13]; at 1.2 µM -2% | [13]; at 3.7 µM -6% | [13]; at 11.0 µM -1% | [13]; at 33.0 µM 13% | [13]; at 100.0 µM 63% | [14]; [17] 11% | [15]; at 1.2 µM -29% | [15]; at 3.7 µM -24% | [15]; at 11.0 µM -10% | [15]; at 33.0 µM 35%

COc1ccc(N)c2c1C(=O)c1ccccc1C2=O
inactive: [1]; at 1.2 µM 6% | [1]; at 3.7 µM 11% | [1]; at 11.0 µM 46% | [2]; at 1.2 µM 0% | [2]; at 3.7 µM 11% | [2]; at 11.0 µM 14% | [2]; at 33.0 µM 47% | [3]; at 1.2 µM 9% | [3]; at 3.7 µM 26% | [3]; at 11.0 µM 59% | [4]; at 1.2 µM 3% | [4]; at 3.7 µM -3% | [4]; at 11.0 µM 8% | [4]; at 33.0 µM 39% | [5]; at 1.2 µM 7% | [5]; at 3.7 µM 8% | [5]; [17] 30% | [5]; at 11.0 µM 35% | [5]; [18] 39% | [5]; at 50.0 µM 60.2% | [6]; at 1.2 µM -9% | [6]; at 3.7 µM 0%
active: [1]; at 33.0 µM 90% | [1]; at 100.0 µM 96% | [2]; at 100.0 µM 94% | [3]; at 33.0 µM 93% | [3]; at 100.0 µM 97% | [4]; at 100.0 µM 93% | [5]; at 33.0 µM 89% | [5]; at 100.0 µM 96%
